High-throughput results deposited in PubChem BioAssay by National Center for Advancing Translational Sciences (NCATS).
FMDV antiviral: High Throughput Screening for Foot and Mouth Disease Virus Antivirals; AID 1159524, 2015; Potency, µM (highest dose often 57.9 µM), most hits filed as inhibitors; FMDV antiviral cell-based qHTS; 1.2% of 410,000 active; calls by dose curve; tested in HEK293T cells; note: read-out not given here; nearly all actives have a fitted effect of over 45% in size
AmpC detergent: qHTS Inhibitors of AmpC Beta-Lactamase (assay with detergent). P00811. AmpC hydrolysis of nitrocefin, absorbance 480 nm, 0.01% Triton. Potency, µM (highest dose often 114 µM), hits mostly inhibitors. 0.041% of 370,000 active. AID 485294, 2010; note: nearly all actives have a fitted effect of over 25% in size
Target sequence (P00811 whole entry, looked up): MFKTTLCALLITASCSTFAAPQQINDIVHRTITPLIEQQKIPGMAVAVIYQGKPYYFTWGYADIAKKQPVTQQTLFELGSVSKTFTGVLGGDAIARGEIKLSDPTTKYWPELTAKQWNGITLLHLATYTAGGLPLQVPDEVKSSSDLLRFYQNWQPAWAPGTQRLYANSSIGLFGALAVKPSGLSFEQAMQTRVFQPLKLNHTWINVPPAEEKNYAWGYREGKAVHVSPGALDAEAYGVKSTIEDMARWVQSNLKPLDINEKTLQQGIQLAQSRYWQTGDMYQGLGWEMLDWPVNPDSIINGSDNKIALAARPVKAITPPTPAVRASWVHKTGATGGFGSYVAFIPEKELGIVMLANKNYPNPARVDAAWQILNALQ
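20 mM phosphate pH 7.0 + 0.01% (detergent screen) or 0.0001% Triton X-100; 5.3 nM AmpC reagent; cpd preinc 15 min RT; nitrocefin (800 uM stock) to start; A480 q20 s × 4 min; Activity was normalised to no-enzyme and no-compound control wells.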
HCV inhibitor: qHTS Assay for Inhibitors of Hepatitis C Virus (HCV) | Huh7.5.1 HCVcc-Cre infection, luciferase reporter, 44 h | Potency, µM (doses to about 41.8 µM), usual class: inhibitors | 3.4% of 340,000 active
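Luciferase read-out (15 sec integration) after a 15 min room-temperature substrate step quantifies HCVcc-Cre infection. Cells, 1,000 per well, had compound added 4 h post-plating, then virus at ~0.5 moi, and were cultured 44 h.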
AmpC no deterg: qHTS Inhibitors of AmpC Beta-Lactamase (assay without detergent); Potency, µM (doses to about 57.1 µM), actives largely listed as inhibitors; 0.52% of 330,000 active; AmpC nitrocefin hydrolysis, absorbance 480 nm, 0.0001% Triton; note: nearly all actives have a fitted effect of over 20% in size
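AmpC (5.3 nM in the dispensed reagent) in 20 mM phosphate pH 7.0 with 0.01% (detergent screen) or 0.0001% Triton X-100 was preincubated with compounds for 15 min at room temperature. Nitrocefin was then added from an 800 uM solution, and hydrolysis was followed at 480 nm.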
HCMV antiviral: qHTS Assay for inhibitors of the human cytomegalovirus (HCMV). HFF cells, HCMV-luciferase reporter, 72 h; hits give low values. activity change, negative = inhibition, % at 57.5 µM. 4.5% of 410,000 active. AID 1259415, 2018; in the data active = activity change below about -60%; inconclusive = no clear call, values can overlap the other calls; inactive = above about -39%
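Human foreskin fibroblasts infected with luciferase-reporter HCMV at MOI 1 PFU/cell, compounds at two doses. Luciferase measured 72 h post infection; normalized to buffer-only basal and Salinomycin (10uM) controls.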
Each line names hits and unclear results; the compound was inactive in the other large screens. This is a sample that favours compounds with a hit; in the whole collection about 7.3% have one here. Unless noted, calls come from the whole dose curve; as a rule, active = well fitted curve in the direction sought with a large enough effect; inconclusive = small, poorly fitted or top-dose-only effect, or another doubt; inactive = no such curve, though single readings can be large; an effect the other way counts as inactive or inconclusive.

COc1ccccc1C(=O)Nc1ccc2oc(-c3cccc(Cl)c3Cl)nc2c1	none (no result: HCV inhibitor, AmpC no deterg)
COc1ccc(NC(=O)C2(C)Cc3c(-c4ccc5c(c4)OCO5)ccnc3O2)cc1 (stereo not given)	HCMV antiviral -62 (no result: AmpC detergent, HCV inhibitor, AmpC no deterg)
Cc1cc(C(=O)NC(Cc2ccccc2)C(=O)O)c(C)o1 (stereo not given)	none
CC/C(=C(\c1ccc(O)cc1)c1ccc(OCCN(C)C)cc1)c1ccccc1	HCV inhibitor inconclusive, HCMV antiviral -67
O=C(NC1CC(=O)c2sccc21)c1ccc(Cl)cc1Cl (stereo not given)	none
CCc1nn(CC(=O)NCCc2ccc(S(N)(=O)=O)cc2)c(=O)c2cc3sccc3n12	none (no result: HCMV antiviral)
Cc1ccc(NC(=O)CSc2nc3c(c(=O)[nH]2)CCC3)cc1Cl	none (no result: HCV inhibitor, AmpC no deterg)
COc1cccc(-c2ccc3c(c2)N(Cc2ccc(F)cc2)C(=O)C(C)S3)c1 (stereo not given)	none (no result: AmpC detergent, HCV inhibitor, AmpC no deterg)
COc1ccc(-c2csc(C3=C(O)CN(Cc4ccc(Cl)cc4)C3=N)n2)cc1OC	HCV inhibitor 11µM
Fc1ccccc1-c1nnc2n1N=C(c1ccc(OC(F)F)c(OCC3CC3)c1)CS2	none (no result: AmpC detergent, HCV inhibitor)
CCOc1ccc(NC(=O)CN2CCN(c3ccccc3C)CC2)cc1S(=O)(=O)N1CCCC1	HCV inhibitor inconclusive
NC(=O)CSc1nc(C23CC4CC(CC(C4)C2)C3)nc2ccccc12	none
CCCNC(=O)C1CCN(c2cc(C)nc3c(-c4ccc(OC)c(OC)c4)c(C)nn23)CC1	none (no result: HCV inhibitor, AmpC no deterg)
CC1(C)CC(=O)C=C(C2CC2)C1=O	none (no result: FMDV antiviral, AmpC detergent, HCV inhibitor, AmpC no deterg)
Cc1csc(CN(C)C(=O)c2sc3ncnc(NCC4CCCO4)c3c2C)n1 (stereo not given)	none (no result: AmpC detergent, HCV inhibitor, AmpC no deterg, HCMV antiviral)
CC(=O)c1ccc(OCc2cc(C(=O)NCCn3nc(C)cc3C)no2)cc1	none
O=C(c1cnccn1)N1CCc2ccccc21	none
O=[N+]([O-])c1cc(F)c2cccnc2c1O	none
CCOC(=O)c1c(-n2c(C)cc(C=C3C(=O)NC(=S)NC3=O)c2C)sc2c1CCCC2	FMDV antiviral 10µM, HCV inhibitor inconclusive (no result: HCMV antiviral)
CCOc1ccc(CN2CCN(C(=O)c3ccccc3)CC2)cc1	FMDV antiviral inconclusive, HCV inhibitor 11.2µM
C[C@@H]1O[C@@H](O[C@@H]2C=C3CCC4C(CC[C@]5(C)[C@@H](c6ccc(=O)oc6)CC[C@]45O)[C@@]3(C)CC2)[C@H](O)[C@H](O)[C@H]1O (stereo not given in full)	FMDV antiviral inconclusive, AmpC detergent inconclusive, HCV inhibitor inconclusive, HCMV antiviral -99
O=[N+]([O-])c1cc(-c2nnc(Nc3ccccc3)c3ccccc23)ccc1N1CCOCC1	HCV inhibitor 13µM, HCMV antiviral -74
CCOC(=O)N1CCN(C(=O)CSc2nnc(-c3ccccc3OC)o2)CC1	none
O=C(CN1C2=NCCCN2c2ccccc21)c1ccc2c(c1)OCO2	HCV inhibitor 11.2µM (no result: FMDV antiviral)
CCOc1ccc(N2CC(NC(=O)c3cccc4ccccc34)CC2=O)cc1 (stereo not given)	AmpC detergent inconclusive, AmpC no deterg 31.6µM
O=C(N/N=C/c1ccccc1)c1sccc1OCc1ccc(F)cc1	AmpC detergent inconclusive, HCV inhibitor inconclusive, HCMV antiviral -62
CC(C)CN(C(=O)CN1C(=O)NC2(CCc3ccccc32)C1=O)C1CCS(=O)(=O)C1 (stereo not given)	none
COc1ccccc1-c1noc(-c2ccccc2C(=O)NCc2ccco2)n1	none
Cc1ccc(C2Nc3cc(C)c(C)cc3-n3c(-c4ccccc4)c4c(=O)n(C)c(=O)n(C)c4c32)o1 (stereo not given)	none (no result: HCV inhibitor, AmpC no deterg)
Cc1nn(CC(=O)Nc2ccc3c(c2)OCCO3)c(C)c1[N+](=O)[O-]	none (no result: AmpC detergent)
Cc1cccc2c1nc(-c1ccccc1)n1nnnc21	AmpC detergent inconclusive, HCMV antiviral -60
COc1cc(NC(=O)c2nnn(CC(=O)Nc3ccccc3)c2N)cc(OC)c1	HCMV antiviral inconclusive (no result: HCV inhibitor, AmpC no deterg)
CC(C)CN(CC(C)C)S(=O)(=O)c1ccc(C(=O)Nc2sc3c(c2C(N)=O)CCN(C(C)C)C3)cc1	HCMV antiviral -82 (no result: HCV inhibitor, AmpC no deterg)
COc1ccccc1N1CCN(c2ccnc3cc(Cl)ccc23)CC1	HCV inhibitor inconclusive, HCMV antiviral -63
C[C@H](CO)N1C[C@H](C)[C@@H](CN(C)C(=O)Cc2ccccc2)OCc2cn(nn2)CCCC1=O	none (no result: FMDV antiviral, AmpC detergent, HCV inhibitor, AmpC no deterg)
O=S1(=O)c2cc(Cl)ccc2N2CCC[C@@H]2CN1Cc1ccc(Cl)c(Cl)c1	none (no result: FMDV antiviral, AmpC detergent, HCV inhibitor, AmpC no deterg)
CC(=O)Nc1ccc(OCCC[n+]2ccccc2)cc1	none
Cc1ccc(OCC(=O)N(c2ccc(C)cc2)S(=O)(=O)c2ccc(Cl)cc2)cc1	none (no result: HCV inhibitor, AmpC no deterg)
